Measured values reported in PubChem BioAssay (NCI).
This is part of a sample that, as a whole, favours compounds with a hit. Of some 79,000 tested, about 15% had one in any assay. Calls of active or inactive are those of the source. No stated cut-off is given here; in the data, active means growth inhibition above about 70%; inactive means the rest.

Columns and labels:
[1] = NCI Yeast Anticancer Drug Screen. Data for the rad50 strain (AID 155);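 further: 0% = growth of vehicle-only cultures of the same strain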; details: S. cerevisiae rad50 strain growth inhibition; at 50.0 µM; stronger effect = higher value
Summary of the method: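 Relative growth inhibition (compound vs vehicle) was measured in yeast with a defined repair-gene alteration.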

[2] = NCI Yeast Anticancer Drug Screen. Data for the mec2-1 strain (AID 157); details: S. cerevisiae mec2-1 strain, at 50.0 µM, stronger effect = higher value
Summary of the method: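 Compounds were applied to mec2-1 yeast cells. Their growth was then compared with that of vehicle-treated cultures to give growth inhibition.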

[3] = NCI Yeast Anticancer Drug Screen. Data for the sgs1 mgt1 strain (AID 161);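 further: 0% = growth of cultures given vehicle only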; details: S. cerevisiae sgs1 mgt1 strain, at 50.0 µM, stronger effect = higher value
Summary of the method: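 Growth of a repair-deficient yeast mutant was monitored after compound treatment and expressed as inhibition relative to vehicle-treated cultures.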

[4] = NCI Yeast Anticancer Drug Screen. Data for the cln2 rad14 strain (AID 165);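 further: 0% = growth equal to vehicle treated cultures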; details: S. cerevisiae cln2 rad14 strain, at 50.0 µM, stronger effect = higher value
Summary of the method: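 Strain: cln2 rad14 yeast, altered in cell cycle control and DNA damage repair. Read-out: growth inhibition vs vehicle.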

[5] = NCI Yeast Anticancer Drug Screen. Data for the bub3 strain (AID 167); details: S. cerevisiae bub3 mutant strain, at 50.0 µM, stronger effect = higher value
Summary of the method: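 Screening used yeast with an engineered genetic alteration affecting cell cycle control. Compound-exposed cultures were compared with vehicle cultures, and reduced growth was taken as inhibition.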

[6] = NCI Yeast Anticancer Drug Screen. Data for the mlh1 rad18 strain (AID 175); details: S. cerevisiae mlh1 rad18 strain growth inhibition; at 50.0 µM; stronger effect = higher value
Summary of the method: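 A repair-deficient yeast strain is exposed to test compound, and growth is scored relative to vehicle-treated controls.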

Measured: growth inhibition

CCCCS/C=C1\CC2OC(=O)C3(C)CCCC(C)(C1=O)C23 (configuration not stated)
inactive: [1] -1.85% | [2] 15.2% | [3] 8.15% | [4] -3% | [5] 11.5% | [6] 26.6%

c1ccc2c(c1)ccc1nc3c4ccccc4c4ccccc4c3nc12
inactive: [1] 13.6% | [2] -2.85% | [3] -6.9% | [4] -3.45% | [5] 13% | [6] 13.8%

Cc1cc(N(CCC#N)CCC#N)ccc1/C=C1\N=C(c2cc([N+](=O)[O-])ccc2Cl)N(c2cccc(Cl)c2)C1=O
inactive: [1] -19.4% | [2] -20.2% | [3] -23.9% | [4] -7.6% | [5] -6.05% | [6] -29.2%

c1ccc(SCCC(Sc2ccccc2)Sc2ccccc2)cc1
inactive: [1] -3.45% | [2] 5% | [3] -3.75% | [4] -13.8% | [5] -1.6% | [6] 3.65%

Cn1c(=O)n(C2(C)CSC2)c2ccccc21
inactive: [1] -27.2% | [2] -14.6% | [3] -46.1% | [4] -3.95% | [5] -3.35% | [6] -33.9%

N#CC1C2CCC(C2)C1CCCN (configuration not stated)
inactive: [1] 18.4% | [2] -8.75% | [3] 6.55% | [4] -81.9% | [5] -8.05% | [6] -13.8%

C=CS(=O)(=O)CCCCCCCCCCCCCCCCCC
inactive: [1] -2.35% | [2] 10.7% | [3] -18.4% | [4] -12.8% | [5] 5.3% | [6] 8.9%

N=C1N=Nc2nc(C(C(=O)c3cccc(O)c3)c3nc4n(c3O)C(=N)N=N4)c(O)n21 (configuration not stated)
inactive: [1] 18.8% | [2] 23.9% | [3] -8.9% | [4] 10.4% | [5] -2.75% | [6] 28.6%

Cc1sc2nc3n(c(=O)c2c1C)N=C(c1ccc([N+](=O)[O-])cc1)CS3
inactive: [1] 9.15% | [2] -14.9% | [3] -10.1% | [4] 24.1% | [5] 7.2% | [6] -8.1%

Cc1cccc(C(=O)NNC(=O)c2ccc3ccccc3c2)c1
inactive: [1] -60.3% | [2] -49.7% | [3] -23.9% | [4] -3.6% | [5] -28.9% | [6] -33.2%

Cc1cccc(C(=O)OCc2ccccc2CN2CCCCC2)c1
inactive: [1] -5.15% | [2] -9.75% | [3] -12.9% | [4] -21.6% | [5] 2.85% | [6] -3.6%

CCCCCCCCCCCCCCCC[N+]1(C)CCC[N+](C)(CCCCCCCCCCCCCCCC)CC1 (configuration not stated)
inactive: [1] -5.25% | [2] -21% | [3] -2.65% | [4] -22.6% | [5] -8.4% | [6] -0.1%

CC1=C(c2cc(C(=O)Nc3ccc(Cl)cc3)nc(=S)[nH]2)Sc2ccccc2N1
inactive: [1] -30.9% | [2] -15.2% | [3] -46% | [4] -1.45% | [5] -5.65% | [6] -35.4%

COc1c(NC(=O)C(Br)C(Br)C(=O)O)cccc1[N+](=O)[O-] (configuration not stated)
inactive: [1] -20.9% | [2] 19.5% | [3] -7.65% | [5] -2.85% | [6] -2.25%
active: [4] 85%

CCOc1ccccc1C(=O)Oc1ccc(C)cc1
inactive: [1] -4.6% | [2] -19.2% | [3] 7.1% | [4] -3.85% | [5] -5.5% | [6] 24.1%

CN(C)c1nc2[nH]ncc2c(=O)[nH]1
inactive: [1] 11.6% | [2] 1.25% | [3] 5.7% | [4] -10.1% | [5] 0.5% | [6] 0.8%

CC(=O)O[C@H]1CC[C@@]2(C)[C@@H](CC[C@@H]3[C@@H]2CC[C@]2(C)[C@@H](C(=O)CCC(F)(F)F)CC[C@@H]32)C1
inactive: [1] 16.9% | [2] 20.9% | [3] 33.6% | [4] 23.3% | [5] 0.15% | [6] 18.9%

Cc1ccc(NC(=O)C(C)S)cc1 (configuration not stated)
inactive: [1] 24.6% | [2] 11.6% | [3] 29.1% | [4] 38.6% | [5] 25.7% | [6] 32.4%

C=CCNc1ccc(C)cc1
inactive: [1] 16.5% | [2] -8.15% | [3] 20.1% | [4] 13.4% | [5] -5% | [6] 20.4%

COc1ccc(C2c3cc4c(cc3OC3(O)CCCC(=O)C23)OCO4)cc1 (configuration not stated)
inactive: [1] -13.2% | [2] 15.3% | [3] 4.55% | [4] -39.3% | [5] 20.6% | [6] -7.4%

O=C(O)c1ccccc1C(=O)Cc1ccccc1
inactive: [1] -14.7% | [2] -19% | [3] -6.7% | [4] -16% | [5] -29.6% | [6] -9.6%

Nc1ncnc2c1N=C(c1ccccc1)CC(c1ccccc1)N2 (configuration not stated)
inactive: [1] -8.75% | [2] -5.15% | [3] -4.15% | [4] 3.15% | [5] -35.4% | [6] 2.6%

O=C(OCOC(=O)c1ccccc1)c1ccccc1
inactive: [1] -23.1% | [2] -5.95% | [3] -8.6% | [4] -18.5% | [5] -4.7% | [6] -6.55%

O=C(O)c1ccc([N+](=O)[O-])cc1C(=O)c1cccs1
inactive: [1] 0.7% | [2] -7.75% | [3] 4.6% | [4] -2.35% | [5] 5.6% | [6] -0.05%

Oc1cc(N2CCCC2)ccc1/C=N/N1C(=S)N(c2ccccc2)C(=Nc2ccccc2)C1=Nc1ccccc1
inactive: [1] -23.1% | [2] -31.8% | [3] -1.3% | [4] 6.7% | [5] -30.6% | [6] -39.9%

CCCCCC/C(=C\c1ccc(O)cc1)C(=O)O
inactive: [1] 17.6% | [2] 36.1% | [3] 32.8% | [4] 47.9% | [5] 39.6% | [6] 41.8%

CC1C2(C)OC(=N)C(C#N)(C(c3ccco3)O2)C1(C#N)C#N (configuration not stated)
inactive: [1] 6.75% | [2] 3.1% | [3] -6.55% | [4] 5.95% | [5] -9.65% | [6] -1.4%

NCCCCN(CCCN)C(=O)c1ccccc1
inactive: [1] 5.5% | [2] -2.2% | [3] -17.8% | [4] 1.8% | [5] -14.3% | [6] -68.9%

CCNCC(=O)Nc1ccc(C(=O)OC)cc1
inactive: [1] -8% | [2] -29.4% | [3] -9.9% | [4] -20% | [5] 1.45% | [6] -28.9%

CC1CCCC1N (configuration not stated)
inactive: [1] -13.7% | [2] -12.5% | [3] -24.5% | [4] -27.1% | [5] -5.85% | [6] -7.5%

CC1(Br)S(=O)(=O)OCCOS1(=O)=O
inactive: [1] -23% | [2] -15.9% | [3] -12.3% | [4] 6.1% | [5] -24.2% | [6] -42.5%

CC(=O)N(C(C)=O)c1cc2c3ccccc3ccc2c2ccccc12
inactive: [1] 22.4% | [2] -6.3% | [3] 31.1% | [4] 15.1% | [5] 32.8% | [6] 29.4%

Cc1ccc(N=Nc2c(N)ccc3ccccc23)cc1
active: [1] 90.5% | [2] 87.2% | [3] 89.6% | [4] 84.2% | [5] 87% | [6] 86.5%

O=C(Oc1c(Cl)c(Cl)c(Cl)c(Cl)c1Cl)Oc1c(Cl)c(Cl)c(Cl)c(Cl)c1Cl
inactive: [1] -13.7% | [2] -8.25% | [3] 19.1% | [4] -15.1% | [5] 12.8% | [6] 3.4%

O=C(CSc1nc2[nH]ncc2c(=O)[nH]1)c1ccc(Cl)cc1
inactive: [1] -37.2% | [2] -36.6% | [3] -27.2% | [4] 3.5% | [5] 11.4% | [6] -34.2%

Cn1c(=O)c2c(nc(C(=N)SCC(=O)O)n2C)n(C)c1=O
inactive: [1] 3.1% | [2] 16.4% | [3] 15.8% | [4] 55% | [5] -44.8% | [6] 3.8%

CC(C)=C/C(C)=N/Nc1ccc([N+](=O)[O-])cc1[N+](=O)[O-]
inactive: [1] 5.9% | [2] 5.6% | [3] 13.5% | [4] 2.05% | [5] 12.8% | [6] -0.2%
